MCF10A rerep: induces DNA re-replication in MCF 10a normal breast cells; MCF 10A DNA re-replication, Hoechst nuclear intensity, 48 h; Potency, µM (top dose mostly 46.1 µM), without a hit: at the highest dose activity, positive = re-replication, hits mostly activators; 350,000 tested, 2.9% active; also: potency is read from the fitted curve at half-maximal effect; % of control where 0% means no effect; nearly all actives have a fitted effect of over 50% in size
DT40 TDP1 no CPT: qHTS for Inhibitors of human tyrosyl-DNA phosphodiesterase 1 (TDP1): qHTS in cells in absence of CPT. Potency, µM (series often up to 46.2 µM), without a hit: top-dose activity change, negative = growth inhibition, most hits filed as inhibitors. 420,000 tested, 15% active. DT40 Tdp1-/- hTDP1 cells, no CPT, ATP luminescence, 48 h; also: potency is read from the fitted curve at half-maximal effect; % is scaled to controls: 0 for no effect and ±100 for the full control effect; nearly all actives have a fitted effect of over 55% in size
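Chicken DT40 Tdp1-/- cells complemented with human TDP1, screened without camptothecin (DMSO vehicle only), 400 cells/well. Compounds pin-transferred, cells incubated at 37 °C for at least 48 hr. Growth read as ATP-dependent luminescence (CellTiter-Glo, 30 min at RT).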
BCR signal inh: blocks chronic active B-cell receptor signaling | ABC-DLBCL IkBa-CBG/CBR reporter, luminescence ratio, 4 h | Potency, µM (highest dose often 46.1 µM), without a hit: top-dose activity change, negative = inhibition, hits mostly inhibitors | 340,000 tested, 0.05% active | AID 493014; active = well fitted inhibition curve with a large enough effect in the signal ratio, with a control signal flat, not every such curve was filed as active; inconclusive = small, poorly fitted or top-dose-only effect, or effect the other way, or a change in a side signal; the % refers to the signal ratio;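 also: potency is read from the fitted curve at half-maximal effect; plate controls were basal doxycycline-induced cells for no effect and cells given 10 µM MG132 for full effect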
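Concentration-response series (up to 46 uM) were applied to TMD8 dual-reporter cells for 4 h at 37C with doxycycline. Green/red ratio, after filter-overlap correction, defined %Activity; red signal alone was normalised to basal cells and zero luminescence.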
IL1B secr inh: inflammasome signaling inhibition, IL-1 beta readout; THP-1 LPS/ATP IL-1B secretion, AlphaLISA, 16 h; active compounds read low; activity change, % at 57.5 µM; 360,000 tested, 4.7% active; AID 743279; in the data active = activity change below about -50%; inconclusive = mostly about -30% to -49%; also: % is scaled to controls: 0 for no effect and ±100 for the full control effect
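THP-1 cells pretreated 1 hr with compounds (up to 57.5 uM final), then stimulated with LPS (250 ng/mL final) plus ATP (1.25 mM final); secreted IL-1B measured by AlphaLISA after 16 hr, decreased signal indicating inhibition.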
TDP1 cell CPT: growth inhibition of DT40 Tdp1-/-;hTDP1 cells with camptothecin (screen for TDP1 inhibitors); AID 686979; chicken DT40 Tdp1-/-;hTDP1 cells + 20 nM CPT, ATP luminescence, 48 h; Potency, µM (doses to about 46.2 µM), without a hit: at the top dose activity change, negative = growth inhibition, usual class: inhibitors; 420,000 tested, 12% active; also: potency is read from the fitted curve at half-maximal effect; % is scaled to controls: 0 for no effect and ±100 for the full control effect; nearly all actives have a fitted effect of over 55% in size
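Chicken DT40 Tdp1-/- cells stably complemented with human TDP1 were seeded at 400 cells/well in medium containing 20 nM camptothecin, exposed to pin-transferred compounds, and grown at 37 °C for at least 48 hr. Viability was read as ATP luminescence.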
SW480 rereplic: inducers of DNA re-replication in SW480 colon cancer cells; SW480 DNA re-replication, Hoechst DNA content imaging, 48 h; Potency, µM (highest dose often 46.1 µM), inactives show at the highest dose re-replication activation, hits mostly activators; AID 624297; 340,000 tested, 1.8% active; also: potency is read from the fitted curve at half-maximal effect; % of control where 0% means no effect; nearly all actives have a fitted effect of over 55% in size
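SW480 cells exposed to compounds for 48 hr at 37 C, 5% CO2, then Hoechst-stained 40 min. Nuclear DNA content imaged by fluorescence scanning (405 nm excitation, 500-530 nm emission); re-replication scored as increased high-intensity nuclei.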
An asterisk follows results filed as active; ? = inconclusive; nt = no result given; [ ] = remark or other dose. The list is not random: actives were taken first. Their share in the collection is about 19%. Unless noted, calls follow the shape of the dose curve; as a rule, active = well fitted curve in the direction sought with a large enough effect; inconclusive = small, poorly fitted or top-dose-only effect, or another doubt; inactive = no such curve, though single readings can be large; an effect the other way counts as inactive or inconclusive.

SMILES | MCF10A rerep | DT40 TDP1 no CPT | BCR signal inh | IL1B secr inh | TDP1 cell CPT | SW480 rereplic
Oc1ccc(CC2(N3CCCC3)CCCCC2)cc1 | 5.6% | -4.2% | -1.4% | -9.7 | -1.6% | -2.0%
CC(=O)N(C)C1=Nc2ccc(Cl)cc2C(c2ccccc2)=[N+]([O-])C1 | -43.9% | ? | nt | -24.4 | 0.0% | -17.4%
CNCC(O)c1cc(OCc2ccccc2)c(OCc2ccccc2)cc1F (configuration not stated) | 25.0% | nt | nt | nt | nt | 21.5%
N#CC1c2ccccc2C=CN1C(=O)c1ccc(N(CCCl)CCCl)cc1 (configuration not stated) | nt | 18.4µM* | nt | ? | 23.1µM* | nt
S=P1(Oc2ccccc2)Nc2ccccc2N1 | -3.2% | -13.1% | nt | 14.7 | -1.7% | -7.8%
Fc1ccc2c(c1)nnn2C1CCN(Cc2ccccc2)CC1 | 0.8% | -14.3% | 4.7% | -16.4 | -20.1% | 0.3%
CCC(=O)O[C@]1(c2ccccc2)CCN(C)C[C@H]1C | nt | -29.3% | nt | nt | 5.8% | nt
C=CCC1(C(C)CCC)C(=O)N=C(S)NC1=O (configuration not stated) | -1.4% | -0.7% | nt | nt | -2.9% | -1.4%
Cc1ccc2c(c1)C1CN(C)CCC1N2C(=O)c1cn(-c2ccccc2)nc1-c1ccccc1 (configuration not stated) | 20.6µM* | 16.4µM* | -2.4% | ? | ? | ?
Fc1ccc(-c2nc3c(-c4ccc(F)cc4)cnn3cc2CCN2CCOCC2)cc1 | 1.3% | ? | ? | -22.6 | -17.8% | -1.3%
Fc1cccc(C2NCCc3[nH]cnc32)c1 (configuration not stated) | 2.8% | -7.4% | -8.9% | -2.5 | 14.6% | -1.5%
O=C(O)CCCC[C@@H]1SC[C@@H]2NC(=O)N[C@@H]21 | -4.4% | 0.1% | nt | -106.1* | 2.9% | 3.1%
CCN(CC)CCCOC(=O)C(OC)(c1ccccc1)c1ccccc1 | 13.2% | -2.2% | -0.4% | -5.8 | -32.1% | 0.8%
COc1ccc2c(c[n+](C)c3c4cc5c(cc4ccc23)OCO5)c1OC | nt | 1.26µM* | nt | nt | 1.26µM* | nt
COc1cc(/C=C/[N+](=O)[O-])ccc1OC(=O)c1cccnc1 | -4.1% | 2.31µM* | -2.6% | ? | 3.26µM* | -22.0%
CCOc1ccc(NC(=O)c2c(O)[nH]c(=O)[nH]c2=O)cc1 | -14.3% | 16.4µM* | nt | 13.9 | 23.1µM* | -9.4%
CN1[C@@H]2CC(OC(=O)[C@H](CO)c3ccccc3)C[C@H]1[C@@H]1O[C@@H]12 (some centres not stated) | ? | -1.4% | -0.5% | 4.9 | 1.6% | 4.5%
COC(=O)C1CN(C#N)N(c2ccc(Cl)cc2)C12c1ccccc1-c1ccccc12 (configuration not stated) | 7.08µM* | 2.91µM* | ? | -97.0* | 3.26µM* | 3.26µM*
C[C@@H]1CNC(=O)c2c(C(=O)Nc3cccc(Cl)c3)ncn21 | nt | 20.6µM* | nt | ? | 20.6µM* | nt
CC(=O)Oc1c2c(c(CC=C(C)C)c3c1C(=O)C1=CC4CC5C(C)(C)OC(C/C=C(\C)C(=O)O)(C4=O)[C@]15O3)OC(C)(CCC=C(C)C)C=C2 (some centres not stated) | nt | 0.92µM* | nt | nt | 0.82µM* | nt
N#Cc1ccc(C(=O)N2Cc3cnnn3-c3ccccc3C2C#N)cc1 (configuration not stated) | ? | 0.8% | nt | 16.0 | 7.8% | -4.9%[9.22 µM]
COc1ccc(S(=O)(=O)NC(CC(=O)N2CCC3(CC2)OCCO3)C(C)C)cc1 (configuration not stated) | -11.3% | 5.4% | 6.3% | 3.6 | -4.9% | -2.4%
O=C1NC(=O)C(=Cc2ccc3c(c2)OCO3)C(=O)N1 | nt | nt | 4.7% | nt | nt | nt
NC(=O)C(c1ccccc1)(c1ccccc1)[C@@H]1CCN(CCc2ccc3c(c2)CCO3)C1 | 0.9% | 18.8µM* | nt | nt | ? | 6.2%
c1ccc2nc3ccccc3cc2c1 | nt | 12.6µM* | nt | nt | 10µM* | nt
CCCN(CC(=O)Nc1ccccc1C)C(=O)CCl | ? | 2.06µM* | ? | -95.3* | 2.59µM* | 19.8%
